Measurements taken from PubChem BioAssay (EPA / NIEHS).
The source made the active and inactive calls. How the source made its calls: active means hit-call score of the fitted dose curve at least 0.9, where 1 is the maximum; inactive means score below 0.9.

Assay: ATG_NRF2_ARE_CIS: Attagene CIS-FACTORIAL HepG2 Assay for human Nuclear Factor Erythroid 2 Related Factor 2 (NFR2) response to Antioxidant Response Elements (ARE) (AID 2282992)
Settings: HepG2 Attagene ARE/NRF2 reporter, transcription factor activity; actives raise or lower the signal
Procedure: ATG_CIS is a cell-based, multiplexed-readout assay that uses HepG2, a human liver cell line, with measurements taken at 24 hours after chemical dosing in a 24-well plate.ATG_NRF2_ARE_CIS is one of 52 assay component(s) measured or calculated from the ATG_CIS assay. It is designed to make measurements of mRNA induction, a form of inducible reporter, as detected with fluorescence intensity signals by Reverse transcription polymerase chain reaction (RT-PCR) and Capillary electrophoresis technology.Data from the assay component ATG_NRF2_ARE_CIS was analyzed into 1 assay endpoint. This assay endpoint, ATG_NRF2_ARE_CIS, was analyzed with bidirectional fitting relative to DMSO as the negative control and baseline of activity. Using a type of inducible reporter, measures of mRNA for gain or loss-of-signal activity can be used to understand the reporter gene at the transcription factor-level as they relate to the gene NFE2L2. Furthermore, this assay endpoint can be referred to as a primary readout, because this assay has produced multiple assay endpoints where this one serves a reporter gene function. To generalize the intended target to other relatable targets, this assay endpoint is annotated to the dna binding intended target family, where the subfamily is basic leucine zipper.
Human liver HepG2 cells are transiently transfected with multiple reporter transcription units (MRTUs) in 6-well plates using FuGene 6 reagent (Roche; 3 ml FuGene/1 mg DNA). The MRTU constructs are regulated by a cis-regulating element (promoter). […] A major difference between the CIS and TRANS system is that in CIS activities of endogenous TFs are measured, whereas the TRANS assay evaluates changes in activities of exogenous, chimeric NR-Gal4 proteins. […] At the end of 24 hour incubation, total RNA was isolated using TriZol reagent (Invitrogen). The isolated RNA is then reverse-transcribed using oligo(dT) primer and Mo-MLV reverse transcriptase (Invitrogen) with DNAse I (Ambion) treatment for 30 min. The one-tenth of the produced cDNA was amplified by PCR using Taq DNA polymerase (Invitrogen) and two reporter sequence-specific primers. The PCR products were fluorescently labeled by primer extension with 6-arboxyfluorescein (6-FAM) 5'-labeled reporter sequence-specific primer (2 min at 95 C, 20 s at 68 C and 10 min at 72 C) and these products were digested with 5U of HpaI (New England Biolabs) for 2h at 37 C. The fragments were purified using Qiaquick PCR columns (Qiagen), analyzed on an ABI 3130xL genetic analyzer (Applied Biosystems) with peak positions identified by using a set of X-rhodamine (ROX)-labeled MapMarker1000 molecular weight standards (BioVentures). The raw capillary electrophoresis data was processed using Attagraph software (Attagene).
For CC(C)CCCCCOC(=O)CCS, the outcome was “inactive”.
With CCO[Si](C)(OCC)OCC the outcome was “inactive”.
With CC1=Nc2ccc3ccccc3c2C1(C)C the AC50 was 100 µM (active).
In the case of CC(C)(C)C(=O)CCc1ccc(Cl)cc1, the outcome is reported as “inactive”.
With C=CCOc1c(Br)cc(Br)cc1Br the outcome was “inactive”.
With CCCCCCOC(=O)C(C)CC (stereo not given) the outcome was “inactive”.
With c1cc(C(c2ccc(OCC3CO3)cc2)C(c2ccc(OCC3CO3)cc2)c2ccc(OCC3CO3)cc2)ccc1OCC1CO1 (stereo not given) the AC50 was 21.1 µM (active).
For O=CN1CCCCC1, the outcome was “inactive”.
For CC(=O)c1ccc2c(c1)CCCC2, the outcome was “inactive”.
In the case of CCc1ccc2c(c1)C(=O)c1ccccc1C2=O, the AC50 is reported as 14.5 µM (active).
With Nc1ccc(Cl)cc1Cl the outcome was “inactive”.
In the case of COC=O, the outcome is reported as “inactive”.
With CC(C)(c1cc(Br)c(OCCO)c(Br)c1)c1cc(Br)c(OCCO)c(Br)c1 the AC50 was 18.6 µM (active).
In the case of O=C1c2ccccc2C(=O)C1c1nc2ccccc2c(Br)c1O, the AC50 is reported as 1.83 µM (active).
In the case of CCOC(=O)CC, the outcome is reported as “inactive”.
In the case of CCOc1nc(F)cc2nc(S(=O)(=O)Nc3c(Cl)cccc3C(=O)OC)nn12, the AC50 is reported as 27 µM (active).
For O=C(C=Cc1ccccc1)OCc1ccccc1, the AC50 was 34.4 µM (active).
With CCCCCCCCC(=O)OCC the AC50 was 47.4 µM (active).
In the case of CCCCCCCC[N+](C)(CCCCCCCC)CCCCCCCC, the AC50 is reported as 1.59 µM (active).
For CC(C)(Oc1ccc(C2CC2(Cl)Cl)cc1)C(=O)O (stereo not given), the outcome was “inactive”.
In the case of OCCc1ccncc1, the outcome is reported as “inactive”.
For O=C1CCCC1, the outcome was “inactive”.
For NC(=O)N=NC(N)=O, the outcome was “inactive”.
In the case of COc1ccc(C(Cl)=C(c2ccc(OC)cc2)c2ccc(OC)cc2)cc1, the outcome is reported as “inactive”.
In the case of COC(=O)c1sccc1S(N)(=O)=O, the outcome is reported as “inactive”.
In the case of CCOC(=O)NNc1nncc2ccccc12, the outcome is reported as “inactive”.
With NC(=O)C1CO1 (stereo not given) the outcome was “inactive”.
With O=C(Nc1cccc(C(F)(F)F)c1)c1cc(Br)cc(Br)c1O the AC50 was 0.851 µM (active).
In the case of O=C1CCCC(=O)O1, the outcome is reported as “inactive”.
With CNC(=S)N(C)C the outcome was “inactive”.
In the case of Cc1ccc(C(C)c2ccc(C)c(C)c2)cc1C, the AC50 is reported as 37.5 µM (active).
For C[Si](C)(C)O[Si](O)(O)O, the outcome was “inactive”.
In the case of C=C(C)[C@H]1CC=C(C)CC1, the outcome is reported as “inactive”.
For N#CCc1ccc(Cl)cc1Cl, the outcome was “inactive”.
For Cc1cc(C)c(C)c(O)c1, the outcome was “inactive”.
For CN(C)CCCN(C)C, the outcome was “inactive”.
For O=C1C(N(CO)C(=O)NCO)N(CO)C(=O)N1CO (stereo not given), the outcome was “inactive”.
For O=C(Oc1ccccc1)c1ccc2ccccc2c1O, the AC50 was 18.3 µM (active).
For Cc1oncc1C(=O)Nc1ccc(C(F)(F)F)cc1, the AC50 was 100 µM (active).
For CCCCCCOc1cc(C)c(O)c(C)c1C, the AC50 was 7.78 µM (active).
